Measurements from PubChem BioAssay (EPA / NIEHS).
Calls of active or inactive are those of the source. Rule for the calls: active = hit-call score of the fitted dose curve at least 0.9, where 1 is the maximum; inactive = score below 0.9.

experiment: CCTE_Padilla_ZF_144hpf_TERATOSCORE: (Legacy) CCTE's 144 Hour Post-fertilization zebrafish Assay Teratoscore, Padilla Lab (AID 2283679);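 for AC50: teratogenicity score from eye scoring of death hatching and malformations at 144 hpf; higher score means more developmental defects relative to DMSO baseline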
Text: CCTE_Padilla_ZF_144hpf is a whole embryo, multiplexed assay. Zebrafish embryos were exposed to chemicals starting 6 hr post-fertilization for 5 days in 96-well plates. Developing larvae were examined microscopically daily for malformation and mortality.CCTE_Padilla_ZF_144hpf_TERATOSCORE is one of one assay component(s) measured or calculated from the CCTE_Padilla_ZF_144hpf assay. It is designed to make measurements of developmental malformations and mortality as detected with brightfield microscopy.Data from the assay component CCTE_Padilla_ZF_144hpf_TERATOSCORE was analyzed into 1 assay endpoint. This assay endpoint, CCTE_Padilla_ZF_144hpf_TERATOSCORE, was analyzed in the positive analysis fitting direction relative to DMSO as the negative control and baseline of activity. Using a type of morphological reporter, gain-of-signal activity can be used to understand changes in developmental defect as they relate to the whole embryo. To generalize the intended target to other relatable targets, this assay endpoint is annotated to the malformation intended target family, where the subfamily is total.
Zebrafish husbandry: Wild type adult zebrafish (Danio rerio; undefined outbred stock obtained from Aquatic Research Organisms, Hampton, NH, 03842) were housed in an AAALAC-approved animal facility at 28C with a 14:10 h light: dark cycle (lights on at 08:30 h). Adult fish (2-3 females per male; density = 15-20 adults per tank) were kept in one of several 9-liter (L) flow-through colony tanks (Aquaneering Inc., San Diego, CA). All adults in a colony tank were placed in a 2 L (static) breeding tank (Aquatic Habitats, Apopka, FL) one hour prior to light onset. Typically, adults from two to three colony tanks were mated on the same day. Two hours after light onset the adults were returned to the colony tank. All embryos were gathered from each breeder tank, pooled, and placed in a 28C water bath for 2 h, followed by two washes with 0.06% bleach (v/v) in 10% Hanks' Balanced Salt Solution (13.7 mM NaCl 0.54 mM KCl, 25 uM Na2HPO4, 130 uM CaCl2 100 um MgSO4 and 420 um NaHCO3,), hereafter referred to as Hanks' solution, for 5 min in order to remove any residual bacteria or fungi. Immediately following washing, the embryos were examined, and healthy embryos were separated from dead or unfertilized eggs and moved into fresh Hanks'. Single Concentration Study: The chemicals were arrayed on a 96-well stock plate, 80 chemicals per plate, 20 mM concentration of each, with 16 DMSO (vehicle) controls. The embryos were exposed to the chemicals (80 Mfinal concentration, renewed daily) by immersion from 0 dpf until 5 dpf. Eighty micromolar was chosen as the highest concentration for two reasons (1) because the stock solutions were prepared at 20 mM in 100% DMSO. On 6 dpf, each embryo/larva was assessed for viability, hatching status and malformations. There were 4 embryos per concentration per chemical (each embryo on a separate microtiter plate). […] Chemical exposures: Zebrafish embryos were exposed in 96-well plates. Briefly, on day 0, approximately 6-8 h after fertilization, zebrafish embryos (with chorions) were placed 1 embryo per well in Millipore Multiscreen Nylon mesh plates (catalog number MANMN4050, Millipore Corp, Bedford, MA) and exposed to nominal concentrations of the chemicals. In each well, 1 ul of the chemical in DMSO from the stock plate was diluted with 250 ul of 10% Hanks' solution; the final DMSO concentration was 0.4% (v/v) in all wells; vehicle controls receives DMSO only. Each plate was sealed with a non-adhesive material (Type A, BioRad, Hercules, CA), covered with a lid, and wrapped in Parafilm to minimize evaporation. All embryos and larvae were kept in a 26C incubator with a 14:10 h light-dark cycle (with lights on at 08:30 h and off at 22:30 h). […]

| SMILES | outcome | AC50 |
| --- | --- | --- |
| Cc1ccn2nc(S(=O)(=O)Nc3c(F)cccc3F)nc2n1 | inactive |  |
| CN(C)C(=O)Nc1cccc(C(F)(F)F)c1 | inactive |  |
| CCCCOC(=O)[C@@H](C)Oc1ccc(Oc2ccc(C#N)cc2F)cc1 |  | 2.1 µM (active) |
| COc1ccc(C(=CC(=O)N2CCOCC2)c2ccc(Cl)cc2)cc1OC |  | 23.6 µM (active) |
| CSc1nnc(C(C)(C)C)c(=O)n1N | inactive |  |
| COP(=O)(OC)SCn1c(=O)oc2cc(Cl)cnc21 |  | 51.1 µM (active) |
| Cc1cc(C2CC2)nc(Nc2ccccc2)n1 |  | 15.3 µM (active) |
| CCCCN(CC)c1c([N+](=O)[O-])cc(C(F)(F)F)cc1[N+](=O)[O-] |  | 5.08 µM (active) |
| CCOP(=O)(SC(C)CC)N1CCSC1=O (stereo not given) | inactive |  |
| Nc1nc(N)nc(NC2CC2)n1 | inactive |  |
| CSc1nc(NC(C)C)nc(NC(C)C)n1 |  | 132 µM (active) |
| CCc1cnc(C2=NC(C)(C(C)C)C(=O)N2)c(C(=O)O)c1 (stereo not given) | inactive |  |
| CC1(C(=O)Nc2ccc(O)c(Cl)c2Cl)CCCCC1 |  | 10.1 µM (active) |
| CNC(=O)ON=C(SC)C(=O)N(C)C | inactive |  |
| N#CSCSC#N |  | 5.18 µM (active) |
| O=c1ccc(=O)[nH][nH]1 | inactive |  |
| COc1cc(OC)nc(Sc2cccc(Cl)c2C(=O)O)n1 | inactive |  |
| COP(=O)(NC(C)=O)SC (stereo not given) | inactive |  |
| CNC(=O)Oc1cccc2c1OC(C)(C)O2 |  | 50.1 µM (active) |
| CCCOCC(=Nc1ccc(Cl)cc1C(F)(F)F)n1ccnc1 |  | 2.07 µM (active) |

| SMILES | outcome | AC50 |
| --- | --- | --- |
| CCCSP(=O)(OCC)SCCC | inactive |  |
| CCC(=O)Nc1ccc(Cl)c(Cl)c1 |  | 61.3 µM (active) |
| CNC(=O)ON=C(C)SC |  | 73.3 µM (active) |
| CC(COc1ccc(Oc2ccccc2)cc1)Oc1ccccn1 (stereo not given) |  | 47.6 µM (active) |
| CCC(CC)Nc1c([N+](=O)[O-])cc(C)c(C)c1[N+](=O)[O-] |  | 24.2 µM (active) |
| CCC(=NOC/C=C/Cl)C1=C(O)CC(C2CCOCC2)CC1=O (stereo not given) | inactive |  |
| CC(C)=CC1C(C(=O)OCN2C(=O)C3=C(CCCC3)C2=O)C1(C)C (stereo not given) |  | 12.3 µM (active) |
| C[Si](Cn1cncn1)(c1ccc(F)cc1)c1ccc(F)cc1 |  | 9.34 µM (active) |
| C[N+]1(C)CCCCC1 | inactive |  |
| CC(C)[C@H](C(=O)O[C@H](C#N)c1cccc(Oc2ccccc2)c1)c1ccc(Cl)cc1 |  | 0.166 µM (active) |
| COP(=O)(OC)OC(Br)C(Cl)(Cl)Br (stereo not given) |  | 16.7 µM (active) |
| CCOP(=S)(OCC)Oc1cc(C)nc(C(C)C)n1 |  | 62.7 µM (active) |
| CCCOc1nn(C(=O)NS(=O)(=O)c2ccccc2C(=O)OC)c(=O)n1C | inactive |  |
| O=[N+]([O-])c1cc(C(F)(F)F)c(Cl)c([N+](=O)[O-])c1Nc1ncc(C(F)(F)F)cc1Cl |  | 0.994 µM (active) |
| CCc1cccc(CC)c1N(COC)C(=O)CCl |  | 35.4 µM (active) |
| COc1cccc(C(=O)NN(C(=O)c2cc(C)cc(C)c2)C(C)(C)C)c1C | inactive |  |
| CN(C)NC(=O)CCC(=O)O | inactive |  |
| C=C(C)[C@H]1Cc2c(ccc3c2O[C@@H]2COc4cc(OC)c(OC)cc4[C@@H]2C3=O)O1 |  | 0.000155 µM (active) |
| CCOP(=S)(Oc1cnc(C(C)(C)C)nc1)OC(C)C (stereo not given) |  | 16.8 µM (active) |
| CC[C@H](C)[C@H]1O[C@]2(C=C[C@@H]1C)C[C@@H]1C[C@@H](C/C=C(\C)[C@@H](O[C@H]3C[C@H](OC)[C@@H](O[C@H]4C[C@H](OC)[C@@H](NC)[C@H](C)O4)[C@H](C)O3)[C@@H](C)/C=C/C=C3\CO[C@@H]4[C@H](O)C(C)=C[C@@H](C(=O)O1)[C@]34O)O2 |  | 3.41 µM (active) |
